# Laboratory results: the OligoGym collection
# Target: CORIN
# Assay: pooled miR-30 sensor sort-seq; sequence = guide strand
# Conditions: shRNA
# Also: reference of the scale not given here.
row,Sequence,sensor-assay potency score (higher = more potent)
1,TTTATTGCTGTCTTTTATCAGT,-0.911
2,TATTTGTAAGAATAACATCGGA,-0.524
3,ATGATCTTGATATACATCCAGA,-1.55
4,TTGAACTTTCATACAATCGTGA,0.765
5,TTGAGTATGTAGCTACAACTGT,-0.57
6,ATTTGTAAGAATAACATCGGAC,-0.147
7,TAAATCTGTCTTTTAATCCATT,-1.02
8,TTGATATACATCCAGAATGGGG,-1.35
9,TTATTCAGACTGTTGTTCGGGT,0.501

# Target: CORO2B
# Assay: as above
# Conditions: shRNA
row,Sequence,sensor-assay potency score (higher = more potent)
1,TTGTAGTCGTAGCCAGCGCTGA,-0.89
2,TAGAAGCGGAACACCTCGCAGG,-0.524
3,TTGTCGTGCACATTCTTGGTGA,-0.294
4,TTCTAATAAATCTATTCCGTTG,-0.9
5,ATCTGTCTTGTGTTCCACCTGG,-0.685
6,TATTTCAATTCTATCCTTGGGA,0.222
7,TTGTAGAAGCGGAACACCTCGC,-0.204
8,TAATGCATCTAGTAGATCCTAG,0.537
9,TTCTTGTCCTTGCACGTGGTGG,-1.22
10,TTTCTAATAAATCTATTCCGTT,-1.03
11,TAGACATTCCGGAACTTGGAGC,-1.06
12,TTTTCTAATAAATCTATTCCGT,-0.324

# Target: COX10
# Assay: as above
# Conditions: shRNA
row,Sequence,sensor-assay potency score (higher = more potent)
1,TGATTTTGGATAGTCGAGCCAA,-0.198
2,TTTTAGAAGGAACTGCTTCCAA,-0.134
3,TTCAGTGGTGTGTAGCAGCAGG,-0.511
4,TTGAAATGAGGAAACTGCCAGG,-0.59
5,TTTGAGGAAGCTAAAGTGCTGA,0.14
6,TAACCGTATTTGGTAACCGAGA,-1.58
7,TTATCTACCTACAATCCCTTTA,-0.2
8,TTGTATTCACTGACTGAGCTGA,-0.0577
9,TGATTGGATGTTATCTACCTAC,-0.498
10,TTTAGAAGGAACTGCTTCCAAC,-0.611
11,TTTCTGCTTTGGCTTGACCTGA,-0.722
12,TTCGTTTATAATCTTGTTCTAA,0.241
13,TACACTTGCAGCTTCATCTCTT,1.01
14,TTTCTGGACAAAGATAGGCTGG,-0.448
15,TATTGAGTCTTCAATTACTGAG,-0.782
16,TCTGCGTCCACGTAGAAGCGGA,-0.792
17,TTCTTTGTCCTATTCATGTTTG,-0.705
18,TACCACAACATGCTCGCCTGGC,-0.0841
19,ATAATCTTGTTCTAAACCCAGC,-0.854
